Among the data in ChEMBL document CHEMBL3988442, “University of Dundee, Small-Polar-MMV Screening Library” (2021) are Percent Effect values, retold here.

For some of these results: Potency and affinity values are given separately.

What all share (design): scale not given: direction of the effect not stated beside the values
Test [1] deals with Protein translocase subunit SecA (Escherichia coli (strain K12)) (UniProt P10408). Put plainly: Assay to Identify E. coli SecA ATPase Inhibitors. Format: functional. Conditions: 30 µM.
Test [2] has as its target T1, Ubiquitin-activating enzyme e1, putative (Leishmania donovani (strain BPK282A1)) (UniProt E9BSI1).
T1 sequence (whole entry): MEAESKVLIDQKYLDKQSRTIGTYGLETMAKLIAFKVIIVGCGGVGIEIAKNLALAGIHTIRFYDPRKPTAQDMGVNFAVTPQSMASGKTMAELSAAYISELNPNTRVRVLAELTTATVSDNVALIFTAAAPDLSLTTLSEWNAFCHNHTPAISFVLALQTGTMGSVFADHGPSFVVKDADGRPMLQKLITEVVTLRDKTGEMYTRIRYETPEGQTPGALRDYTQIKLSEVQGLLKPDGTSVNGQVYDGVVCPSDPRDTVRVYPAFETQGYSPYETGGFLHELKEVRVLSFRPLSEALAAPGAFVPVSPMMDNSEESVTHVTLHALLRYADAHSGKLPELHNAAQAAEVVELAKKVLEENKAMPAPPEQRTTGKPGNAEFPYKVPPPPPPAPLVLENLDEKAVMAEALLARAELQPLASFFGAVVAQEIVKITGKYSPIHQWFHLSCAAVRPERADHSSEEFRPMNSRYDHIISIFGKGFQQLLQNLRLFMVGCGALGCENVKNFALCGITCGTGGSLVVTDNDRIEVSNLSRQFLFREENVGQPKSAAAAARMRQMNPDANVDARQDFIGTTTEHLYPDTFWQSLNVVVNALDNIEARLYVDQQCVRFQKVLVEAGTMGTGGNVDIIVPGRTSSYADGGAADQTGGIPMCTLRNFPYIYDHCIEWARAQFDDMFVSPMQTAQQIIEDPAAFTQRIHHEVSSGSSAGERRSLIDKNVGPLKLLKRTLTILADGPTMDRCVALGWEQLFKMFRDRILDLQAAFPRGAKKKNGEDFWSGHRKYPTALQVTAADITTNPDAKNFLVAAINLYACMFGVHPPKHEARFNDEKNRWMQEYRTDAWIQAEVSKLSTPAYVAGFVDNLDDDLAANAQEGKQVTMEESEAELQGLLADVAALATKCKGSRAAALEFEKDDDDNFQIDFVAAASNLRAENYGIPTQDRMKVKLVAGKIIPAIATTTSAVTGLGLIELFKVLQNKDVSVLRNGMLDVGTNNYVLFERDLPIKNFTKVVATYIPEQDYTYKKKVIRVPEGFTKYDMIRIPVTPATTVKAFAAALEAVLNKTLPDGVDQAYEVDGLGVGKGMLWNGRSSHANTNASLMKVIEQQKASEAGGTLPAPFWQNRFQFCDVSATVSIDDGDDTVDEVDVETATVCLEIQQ
Kind of test: Leishmania donovani Ubiquitin Activating Enzyme (LdE1). Format: functional. Conditions: 30 µM.

For test [3], the target named is AMP-activated protein kinase, AMPK (Homo sapiens) (UniProt P54646+O43741+P54619+Q9UGJ0+Q9Y478+Q13131+Q9UGI9). Put plainly: AMP-dependent Kinase enzyme assay. An in vitro enzyme assay that detects ADP turnover that is directly proportional to AMPK activity. This uses naive AMPK that is activated during the assay with MK-8722. Conditions: 30 µM. Format: functional.

For test [4], the target named is Sialic acid-binding Ig-like lectin 9 (Homo sapiens) (UniProt Q9Y336). Put plainly: Hs-Siglec9 ALPHAscreen SOP 20170721. Conditions: 10 µM. For orientation: In Alpha technology, singlet oxygen from a donor bead excites a nearby acceptor bead.
Another test deals with Trypanosoma cruzi. Put plainly: Trypanosoma cruzi phosphomannomutase and mannose-1-phosphate guanylyltransferase assay. Conditions: 10 µM. Type of test: functional.
The target in test [5] is T2, Arginase-2, mitochondrial (Homo sapiens) (UniProt P78540).
T2 sequence (whole entry): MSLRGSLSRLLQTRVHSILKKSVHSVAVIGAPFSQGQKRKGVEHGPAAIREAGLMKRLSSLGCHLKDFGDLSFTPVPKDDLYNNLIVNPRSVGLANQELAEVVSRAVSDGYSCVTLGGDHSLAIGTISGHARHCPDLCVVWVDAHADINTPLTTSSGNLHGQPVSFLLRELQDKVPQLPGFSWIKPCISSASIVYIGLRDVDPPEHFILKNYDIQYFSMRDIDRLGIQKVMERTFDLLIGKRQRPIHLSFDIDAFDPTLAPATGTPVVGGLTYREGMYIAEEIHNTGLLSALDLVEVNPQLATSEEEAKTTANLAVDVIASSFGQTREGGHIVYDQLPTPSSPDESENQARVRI
Kind of test: in vitro enzyme assay to detect the production of urea directly proportional to the activity of Arginase II. Note: in the data most compounds retested in dose-response had high values. Type of test: functional. Conditions: 33.3 µM.

The target in test [6] is T3, Proteasome subunit beta (Trypanosoma cruzi) (UniProt O96673).
T3 sequence (whole entry): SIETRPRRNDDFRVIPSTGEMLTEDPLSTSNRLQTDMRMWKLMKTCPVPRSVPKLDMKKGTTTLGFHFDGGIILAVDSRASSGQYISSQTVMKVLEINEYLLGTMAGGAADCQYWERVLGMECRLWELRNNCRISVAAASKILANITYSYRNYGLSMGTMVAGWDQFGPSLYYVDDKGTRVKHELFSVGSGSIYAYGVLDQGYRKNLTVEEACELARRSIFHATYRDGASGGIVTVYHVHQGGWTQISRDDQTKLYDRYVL
Kind of test: Trypanosoma cruzi proteasome chymotrypsin-like activity (TcProtChymo) assay. Note: in the data most compounds retested in dose-response had high values. Format: functional. Conditions: 9.37 µM.

The species entered for another test is Homo sapiens. Put plainly: To identify inhibition of the IFN signalling (Jak-Stat) pathway via expression of an eGFP reporter gene under the control of an IFN-stimulated response element (ISRE) containing MxA promoter. Format: functional. Conditions: 30 µM.
The target in test [7] is T4, Tyrosyl-tRNA synthetase, putative (Trypanosoma cruzi (strain CL Brener)) (UniProt Q4DSP6).
T4 sequence (whole entry): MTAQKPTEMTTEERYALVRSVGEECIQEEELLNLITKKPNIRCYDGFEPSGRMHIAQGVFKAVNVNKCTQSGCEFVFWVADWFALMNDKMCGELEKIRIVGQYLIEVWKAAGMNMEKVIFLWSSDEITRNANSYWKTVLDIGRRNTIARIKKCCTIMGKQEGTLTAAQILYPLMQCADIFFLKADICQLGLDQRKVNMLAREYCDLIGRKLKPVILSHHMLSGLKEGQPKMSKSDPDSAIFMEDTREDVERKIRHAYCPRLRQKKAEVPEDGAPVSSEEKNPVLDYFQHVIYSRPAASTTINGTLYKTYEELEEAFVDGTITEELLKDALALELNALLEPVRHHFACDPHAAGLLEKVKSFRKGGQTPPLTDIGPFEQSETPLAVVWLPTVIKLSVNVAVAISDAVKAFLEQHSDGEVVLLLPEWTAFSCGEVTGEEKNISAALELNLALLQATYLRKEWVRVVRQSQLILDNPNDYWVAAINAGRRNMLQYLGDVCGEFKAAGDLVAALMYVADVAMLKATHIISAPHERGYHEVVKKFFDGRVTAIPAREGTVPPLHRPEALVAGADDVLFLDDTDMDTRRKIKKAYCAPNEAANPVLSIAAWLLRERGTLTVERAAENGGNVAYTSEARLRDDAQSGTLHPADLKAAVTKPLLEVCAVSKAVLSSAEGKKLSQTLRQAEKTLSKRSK
Kind of test: Trypanosoma cruzi tyrosyl tRNA synthetase (TcYRS) _High Tyrosine SOP. Note: in the data most compounds retested in dose-response had high values. Format: functional. Conditions: 30 µM.

In test [8] the target is T4, Tyrosyl-tRNA synthetase, putative (Trypanosoma cruzi (strain CL Brener)). Put plainly: Trypanosoma cruzi tyrosyl tRNA synthetase (TcYRS) SOP. Type of test: functional. Conditions: 30 µM.
Test [9] addresses Chromo domain-containing protein 1 (Saccharomyces cerevisiae (strain ATCC 204508 / S288c) (Baker's yeast)) (UniProt P32657). Kind of test: ScCHD-1 Enzyme Inhibition Assay. Note: in the data most compounds retested in dose-response had high values. Type of test: functional. Conditions: 30 µM.

Sequence of Chromo domain-containing protein 1 (Saccharomyces cerevisiae (strain ATCC 204508 / S288c) (Baker's yeast)) (P32657 whole entry, the tested form may be a part): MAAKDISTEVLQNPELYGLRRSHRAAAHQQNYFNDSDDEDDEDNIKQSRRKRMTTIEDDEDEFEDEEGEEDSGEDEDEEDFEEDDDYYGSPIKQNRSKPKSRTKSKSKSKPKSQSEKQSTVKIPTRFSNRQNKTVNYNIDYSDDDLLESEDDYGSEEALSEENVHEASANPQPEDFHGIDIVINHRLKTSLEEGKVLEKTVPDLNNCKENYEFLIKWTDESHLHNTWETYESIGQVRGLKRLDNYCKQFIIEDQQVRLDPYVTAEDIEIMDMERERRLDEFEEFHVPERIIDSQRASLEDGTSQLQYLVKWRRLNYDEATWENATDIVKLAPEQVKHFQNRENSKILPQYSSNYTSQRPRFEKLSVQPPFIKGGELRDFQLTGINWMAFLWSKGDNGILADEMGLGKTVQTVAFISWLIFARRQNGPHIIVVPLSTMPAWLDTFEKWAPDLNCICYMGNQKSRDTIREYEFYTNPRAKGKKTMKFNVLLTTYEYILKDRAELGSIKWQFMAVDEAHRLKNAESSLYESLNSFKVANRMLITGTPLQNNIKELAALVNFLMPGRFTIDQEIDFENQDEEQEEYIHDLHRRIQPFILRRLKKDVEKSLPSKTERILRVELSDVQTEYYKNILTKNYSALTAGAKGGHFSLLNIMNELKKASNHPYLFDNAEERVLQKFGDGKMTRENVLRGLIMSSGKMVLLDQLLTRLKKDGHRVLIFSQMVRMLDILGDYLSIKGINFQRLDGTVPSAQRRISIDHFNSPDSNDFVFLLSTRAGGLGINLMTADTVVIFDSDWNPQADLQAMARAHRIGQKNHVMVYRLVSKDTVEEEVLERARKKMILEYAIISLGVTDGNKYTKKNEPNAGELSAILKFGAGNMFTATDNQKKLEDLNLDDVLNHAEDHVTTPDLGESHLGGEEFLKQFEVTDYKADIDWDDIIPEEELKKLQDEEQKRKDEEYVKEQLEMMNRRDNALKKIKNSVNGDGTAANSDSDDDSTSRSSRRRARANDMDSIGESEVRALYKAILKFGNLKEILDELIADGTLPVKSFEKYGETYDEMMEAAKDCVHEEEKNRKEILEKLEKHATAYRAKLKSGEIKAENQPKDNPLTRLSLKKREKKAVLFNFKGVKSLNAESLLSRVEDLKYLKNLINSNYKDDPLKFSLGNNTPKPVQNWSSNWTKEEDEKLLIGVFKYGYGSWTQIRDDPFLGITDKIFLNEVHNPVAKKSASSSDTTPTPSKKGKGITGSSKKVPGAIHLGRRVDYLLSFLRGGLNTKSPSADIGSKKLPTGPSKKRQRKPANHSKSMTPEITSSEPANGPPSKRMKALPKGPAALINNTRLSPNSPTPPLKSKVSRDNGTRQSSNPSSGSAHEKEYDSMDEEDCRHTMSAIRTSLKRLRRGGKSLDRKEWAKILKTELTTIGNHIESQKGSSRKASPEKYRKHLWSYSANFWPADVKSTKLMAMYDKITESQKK
Sequence of Sialic acid-binding Ig-like lectin 9 (Homo sapiens) (Q9Y336 whole entry): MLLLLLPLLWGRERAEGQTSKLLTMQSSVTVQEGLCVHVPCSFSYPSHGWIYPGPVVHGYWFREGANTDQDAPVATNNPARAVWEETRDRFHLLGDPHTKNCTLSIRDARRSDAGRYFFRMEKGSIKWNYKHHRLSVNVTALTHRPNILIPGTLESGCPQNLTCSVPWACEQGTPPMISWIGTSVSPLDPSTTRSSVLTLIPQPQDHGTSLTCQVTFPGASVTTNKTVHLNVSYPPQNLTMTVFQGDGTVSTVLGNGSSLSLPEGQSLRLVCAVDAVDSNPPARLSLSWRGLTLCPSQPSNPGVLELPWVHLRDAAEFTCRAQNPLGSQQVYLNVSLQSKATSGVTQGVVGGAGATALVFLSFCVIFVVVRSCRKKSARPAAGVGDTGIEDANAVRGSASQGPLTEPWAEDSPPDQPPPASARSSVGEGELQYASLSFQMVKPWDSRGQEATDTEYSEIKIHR
Sequence of Protein translocase subunit SecA (Escherichia coli (strain K12)) (P10408 whole entry): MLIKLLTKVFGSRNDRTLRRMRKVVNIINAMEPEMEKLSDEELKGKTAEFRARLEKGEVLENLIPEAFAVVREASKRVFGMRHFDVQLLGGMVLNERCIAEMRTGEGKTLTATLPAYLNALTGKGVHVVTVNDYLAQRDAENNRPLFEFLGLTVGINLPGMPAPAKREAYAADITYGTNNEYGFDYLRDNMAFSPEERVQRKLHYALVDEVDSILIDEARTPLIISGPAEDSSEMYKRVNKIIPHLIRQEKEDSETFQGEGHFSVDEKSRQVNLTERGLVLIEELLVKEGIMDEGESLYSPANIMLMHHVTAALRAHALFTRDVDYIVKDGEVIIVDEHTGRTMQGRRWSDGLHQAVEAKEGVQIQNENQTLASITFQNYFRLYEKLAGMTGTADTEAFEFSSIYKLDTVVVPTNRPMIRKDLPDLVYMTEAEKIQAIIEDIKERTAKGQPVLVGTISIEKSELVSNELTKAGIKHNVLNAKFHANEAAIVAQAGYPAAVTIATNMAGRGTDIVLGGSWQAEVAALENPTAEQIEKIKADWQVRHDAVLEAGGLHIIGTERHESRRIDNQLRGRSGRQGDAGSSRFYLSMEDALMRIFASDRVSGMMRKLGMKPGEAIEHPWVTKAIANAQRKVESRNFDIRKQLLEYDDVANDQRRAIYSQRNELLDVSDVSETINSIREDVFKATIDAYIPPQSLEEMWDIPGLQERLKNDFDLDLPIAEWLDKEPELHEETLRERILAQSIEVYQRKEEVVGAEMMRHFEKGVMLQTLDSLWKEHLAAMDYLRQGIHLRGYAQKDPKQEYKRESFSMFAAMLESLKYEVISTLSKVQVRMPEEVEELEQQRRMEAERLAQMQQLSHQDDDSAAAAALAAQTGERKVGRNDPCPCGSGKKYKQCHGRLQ

For `Cc1cnc2n(c1=O)C(CC(=O)NCc1cc(-c3cccs3)on1)CS2` (stereo unspecified), the Percent Effect was -0.436% in [1]; 20.8% in test [2]; 11.4% in test [3]; -23.7% in test [4]; 1.28% with Trypanosoma cruzi; 5.81% in test [5]. Also, the Percent Effect in [6] is 6.79%; in the test listed under Homo sapiens it was 28.9%; in test [7], 2.12%; in test [8] it was 16.7%; in test [9], -11%.
For the compound `CSc1ccc(NS(=O)(=O)c2cnn(C)c2)cn1`, the Percent Effect in [1] was -5.12%; in test [2] it was 8.22%; in [3], -0.942%; in [4], 42.3%; in the test with Trypanosoma cruzi, 3.57%; in test [5], -4.39%. In addition, the Percent Effect in test [6] was 0.0856%; in the test filed under Homo sapiens, -19.3%; in test [7] it was 4.17%; in test [8], 13.6%; in [9], -2.22%.
Regarding `CCOc1cc(C(=O)N2CCCC(c3noc(C)n3)C2)ccn1` (stereo unspecified), the Percent Effect in test [1] is -5.03%; in test [2], 10.5%; in test [3], -4.05%; in [4] it was 13.6%; in the test on Trypanosoma cruzi, -2.15%; in test [5], -1.08%. In addition, the Percent Effect in test [6] was 2.12%; in the test filed under Homo sapiens, -18.5%; in test [7], 5.42%; in test [8], 11.1%; in [9] it was -2.64%.
For `O=C(c1ccc(Cl)c(Cl)c1)N1CCCC(n2cncn2)C1` (stereo unspecified), the Percent Effect in test [1] is -0.919%; in [2] it was 2.7%; in test [3] it was -3.55%; in [4], 0.213%; in the test on Trypanosoma cruzi, -2.14%; in [5], 6.47%. The Percent Effect in test [6] was -7%; in the test filed under Homo sapiens it was 6.82%; in [7], 3.96%; in [8], 3.66%; in test [9], 7.67%.
`CC(C)c1nc(C2CCCN(C(=O)CCn3ccnc3)C2)no1` (stereo unspecified): the Percent Effect was -0.0893% in test [1]; 24.3% in [2]; -7.28% in test [3]; -4.78% in test [4]; 1.42% with Trypanosoma cruzi; -17.6% in test [5]. Besides, the Percent Effect in test [6] was 16.4%; in the test filed under Homo sapiens, 19.3%; in test [7], 6.4%; in [8], 18.5%; in [9], -10.5%.
On to `CC(C)c1nnc2n1CCN(C(=O)CN1CCc3sccc3C1)C2`, for which the Percent Effect in [1] was -3.25%; in test [2], 5.26%; in [3], -8.35%; in [4], -4%; with Trypanosoma cruzi it was 7.71%; in [5], 4.6%. In addition, the Percent Effect was -2.34% in test [6]; 0.728% in the test listed under Homo sapiens; 3.43% in test [7]; 7.32% in [8]; -5.85% in [9].
Take `Cc1ccc(N2CCCC(NCC(=O)NC3CCOCC3)C2)nn1` (stereo unspecified): the Percent Effect in test [1] is -5.04%; in test [2], -3.8%; in test [3], -5.1%; in test [4] it was 4.11%; in the test with Trypanosoma cruzi, -1.13%; in test [5], 4.95%. The Percent Effect in test [6] was 3.94%; in the test listed under Homo sapiens it was -13.5%; in test [7], 0%; in test [8] it was 5.06%; in test [9], -2.4%.
On to `Cc1nc(CN(Cc2ccccc2)C2CCS(=O)(=O)C2)oc1C` (stereo unspecified), for which the Percent Effect is -2.4% in test [1]; 15.8% in [2]; -3.46% in test [3]; 2.71% in test [4]; 5.32% in the test on Trypanosoma cruzi; -1.08% in [5]. Also, the Percent Effect in [6] is 10.4%; in the test filed under Homo sapiens, -8.35%; in test [7], 7.39%; in [8], 23.5%; in test [9], -6.72%.
With `COc1c(C2CCCN2C(=O)c2ccc(Cl)o2)c(C)nn1C` (stereo unspecified), the Percent Effect in test [1] is -5.93%; in [2], 13.5%; in test [3] it was -4.28%; in test [4], 21.4%; in the test with Trypanosoma cruzi, 2.93%; in test [5], 4.17%. Also, the Percent Effect was 10.6% in [6]; -2.68% in the test filed under Homo sapiens; 5.94% in [7]; 18.3% in [8]; -0.337% in [9].
With `CS(=O)(=O)CCSc1cccc(C#N)c1`, the Percent Effect in test [1] is -3.18%; in test [2], -4.17%; in test [3], -4.21%; in test [4] it was -5.6%; in the test on Trypanosoma cruzi it was -0.291%; in test [5] it was -0.442%. In addition, the Percent Effect in test [6] was 7.72%; in the test listed under Homo sapiens it was 7.41%; in test [7] it was -1.05%; in test [8] it was 0%; in test [9] it was -0.524%.
As for `Cc1noc(Cl)c1CCC(=O)N1CCN(c2ncccn2)CC1`, the Percent Effect in test [1] was -1.95%; in test [2], 10.5%; in test [3], -1.41%; in [4], -4.66%; in the test on Trypanosoma cruzi it was -11.1%; in [5], 5.75%. Moreover, the Percent Effect in test [6] worked out at 7.02%; in the test filed under Homo sapiens, 21.6%; in test [7], 5.42%; in test [8], 13.6%; in [9], 1.74%.
